# High-throughput results from PubChem BioAssay.
# The list is not random: actives were taken first. Their share in the collection is about 4.2%.
# uPA generation = qHTS for Inhibitors of Cell Surface uPA Generation | 0.31% of 330,000 active | Potency, µM (top dose mostly 38.3 µM), for inactives: at the top dose activity change, negative = inhibition, actives largely listed as inhibitors | cell surface uPA generation assay, qHTS; active means well fitted inhibition curve with a large enough effect; inconclusive means small, poorly fitted or top-dose-only effect; inactive means no such curve, though single readings can be large or run the other way; tested in mouse RAW 264.7 cells; further: potency means the concentration at half of the fitted maximal effect; on the % scale 0 is the no-effect control and ±100 the full control effect; nearly all actives have a fitted effect of over 55% in size
# Sfp PPTase inh = qHTS Assay for Inhibitors of Bacillus subtilis Sfp phosphopantetheinyl transferase (PPTase); Biochemical Sfp PPTase activity, qHTS; Potency, µM, for the others: largest response in the series, negative = inhibition, usual class: inhibitors; 3.5% of 310,000 active;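 further: the enzyme is Sfp with the accession as filed and its product quenches rhodamine fluorescence; potency means the concentration at half of the fitted maximal effect; 0% = enzyme reaction without inhibitor and -100% = no enzyme wells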
#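 Sfp 15 nM + cpd, 15 min RT; start w/ rhodamine-CoA 5 uM, BHQ-2-YbbR 12.5 uM (final); 50 mM Hepes pH 7.6, 10 mM MgCl2, 0.01% NP-40, 0.01% BSA; read 525/598 nm at 0 and 30 min.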
# ClpP mod = qHTS Assay for Activators of ClpP; ATP-dependent Clp protease proteolytic subunit (Bacillus subtilis (strain 168)), P80244; purified B. subtilis ClpP, FRET peptide cleavage, 20 min; Potency, µM (series often up to 57.5 µM), without a hit: top-dose activity change, negative = active; 1.9% of 340,000 active; AID 651965, 2013; active means well fitted falling curve with a large enough effect; inconclusive means small, poorly fitted or top-dose-only effect; inactive means no such curve, though single readings can be large or run the other way; further: potency means the concentration at half of the fitted maximal effect; the source files actives as falling curves though it sought activators and does not explain the sign; nearly all actives have a fitted effect of over 65% in size
# Target sequence (P80244 whole entry, looked up): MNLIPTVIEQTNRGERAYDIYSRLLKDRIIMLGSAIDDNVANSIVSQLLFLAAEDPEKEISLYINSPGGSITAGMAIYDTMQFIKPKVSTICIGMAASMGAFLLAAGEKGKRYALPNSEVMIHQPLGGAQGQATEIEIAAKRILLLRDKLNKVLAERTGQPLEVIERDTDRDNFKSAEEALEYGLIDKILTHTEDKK
#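 FRET quenching reversal measured ClpP activation: 10 microg/mL B. subtilis ClpP at pH 8 with the FRET-FV decapeptide, read at 430 nm after 320 nm excitation. The 20-min minus 0-min signal was scaled between DMSO/no-enzyme wells and ADEP (5.8 microM final).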
# TCR activator = Activators of T cell receptors: qHTS campaign; Potency, µM (series often up to 9.22 µM), for inactives: top-dose activation of IL-2 secretion, actives largely listed as activators; 330,000 tested, under 10 active; primary human leukocytes, anti-CD3, IL-2 HTRF, 48 h; AID 504894, 2011; further: % of control where 0% means no effect
#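 Primary human leukocytes incubated 48 hr with anti-CD3 beads plus compound, without co-stimulation. Secreted IL-2 measured by HTRF (europium cryptate/d2 anti-IL-2 pair, 320 nm excitation, 665 nm emission).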
# The depositor's hits bear a star; ? = inconclusive; · = no result shown; [ ] = dose if it differs, or a comment. Unless noted, the call rests on the fitted dose curve; in most records, active means well fitted curve in the direction sought with a large enough effect; inconclusive means small, poorly fitted or top-dose-only effect, or another doubt; inactive means no such curve, though single readings can be large; an effect the other way counts as inactive or inconclusive.
SMILES,uPA generation,Sfp PPTase inh,ClpP mod,TCR activator
CN(C)c1ccc(/C=C/c2ccc3c4ccccc4ccc3[n+]2-c2ccccc2)cc1,-15%,14µM*,-18%,17%
COC(=O)c1cc(NC(=O)Nc2ccc3snnc3c2)cc(C(=O)OC)c1,·,·,-4%,·
O=C(COC(=O)c1ccc2c(c1)C(=O)N(c1cccc3ncccc13)C2=O)c1ccc(Cl)cc1,6%,28µM*,·,-10%[46.1 µM]
Cc1cc(C)nc(N2CCCC(C(=O)NC3CCCC3)C2)n1 (stereo not drawn),7%,15%,22µM*,·
N=C1N(/N=C/c2ccccc2)C(=Nc2ccccc2)C(=S)N1c1ccccc1,1%,32µM*,0%,5%[46.1 µM]
Cc1ccsc1CNC1C2CC3CC(C2)CC1C3 (stereo not drawn),-3%,8%,22µM*,·
COc1ccc(C2CC(=O)N3CN(c4ccccc4F)CSC3=C2C#N)cc1OC (stereo not drawn),7%,8.9µM*,3%,-1%
CCOC(=O)Cc1[nH]nc2c1C(c1cccc(OC)c1OC)C(C#N)=C(N)O2 (stereo not drawn),1%,8%,-4%,1%
S=c1[nH]nc(C2CCCCC2)n1/N=C/c1ccc(Cl)cc1,-1%,?,·,-1%
O=C(COc1ccc(F)cc1)N(Cc1ccc(Cl)cc1)C1CCS(=O)(=O)C1 (stereo not drawn),2%,11%,-1%,-2%
N#Cc1cnc2c(-c3ccccc3)c(-c3ccccc3)nn2c1N,-2%,15%,32µM*,10%
O=C(NCc1ccccc1)c1cc(-c2cccs2)on1,·,22%,-11%,-4%
COc1ccc(C(=O)c2ccccc2)c(OCC(=O)NC2CC2)c1,3%,4%,0%,14%
COCCn1c(=O)c(-c2ccc(Cl)cc2)nc2cnc(Oc3ccccc3)nc21,·,-4%,·,·
COc1ccc(N2CCN(CCCNC(=O)c3c(C)nn(-c4ccc(F)cc4)c3-n3cccc3)CC2)cc1,·,·,-6%,·
O=[N+]([O-])c1cc(/C=N/N2CCCCC2)ccc1Cl,1%,1%,·,5%
O=C(Nc1ccc(CN2CCCCC2)cc1)Nc1ccc(Br)cc1Cl,-1%,79µM*,·,0%
O=C(CNCCN1CCOCC1)Nc1ccccc1Sc1ccccc1,1%,56µM*,·,3%[46.1 µM]
Cc1ccccc1NC(=S)N/N=C/C(C)c1ccccc1 (stereo not drawn),-2%,-13%,2%,-2%
C=CCn1c(Cc2ccccc2)n[nH]c1=S,1%,-16%,·,-5%
Cc1ccccc1-n1c(SCC(=O)N/N=C/c2sccc2C)nc2ccccc2c1=O,2%,-4%,-1%,-3%[46.1 µM]
CC(C)Cc1nc2oc3c(NCCCN4CCOCC4)ncnc3c2c2c1CCC2,·,24%,?,1%
CCN(CC1CCCO1)C(=O)CCc1nnc(CCc2ccccc2OC)o1 (stereo not drawn),3%,14%,-1%,3%
CCOC(=O)c1c(NC(=O)C2=C(C)NC(=S)NC2c2ccc(C)cc2)sc(C)c1C (stereo not drawn),-7%,20µM*,-3%,-8%[46.1 µM]
CCn1c(SCC(=O)c2ccc(Cl)cc2)nnc1-c1ccoc1C,-2%,-93%,1%,7%
SMILES,uPA generation,Sfp PPTase inh,ClpP mod,TCR activator
CCn1c(C)c(C(C)=O)c(N2CCN(c3ccc(OC)cc3)CC2)nc1=S,-8%,22µM*,-1%,3%
O=C(OCC(=O)N1CCc2ccccc21)c1ccc[nH]c1=O,1%,20%,28µM*,·
COc1ccc(CN(CC(=O)NCc2ccc(F)cc2)C(=O)CCC(=O)Nc2cc(C)ccn2)cc1,2%,16%,·,-6%
CCOC(=O)CCc1c(C)n(CC)c2cc(-c3ccccc3OC)nn2c1=O,1%,13%,11µM*,-3%
COc1ccc(Nc2cc(C(=O)NCCCN(C)Cc3ccccc3)c3ccccc3n2)cc1,·,·,33%,·
CCn1nc(NC(=O)c2ccncc2)c2cc3cccc(C)c3nc21,-3%,7%,0%,-1%
CCn1c2ccccc2c2cc(CN3CCN(Cc4cc(OC)ccc4O)CC3)ccc21,0%,50µM*,·,7%
Cc1ccc(N2C(=O)c3ccccc3NC2c2ccccc2O)cc1 (stereo not drawn),?,11%,4%,-1%
CCN(CC)S(=O)(=O)c1ccc2[nH]cc(C(=O)NCCCN3CCCCC3)c(=O)c2c1,-6%,5%,28µM*,2%[46.1 µM]
CCOC(=O)C(C)Oc1ccc2c(CC)cc(=O)oc2c1C (stereo not drawn),-6%,14%,18µM*,6%
CC1=C(C#N)C(c2cccnc2)C2=C(CC(c3ccc(Cl)cc3)CC2=O)N1 (stereo not drawn),2%,11%,28µM*,3%
CN1CC(=O)N2C(c3cccc([N+](=O)[O-])c3)c3[nH]c4ccccc4c3C[C@H]2C1=O (stereo partly drawn),0.4µM*,9%,0%,0%
CN(C(=O)c1c(O)c2ccccc2n(C)c1=O)c1ccccc1,·,12%,·,·
COc1ccc(C(C)=O)cc1CN1C(=O)C(C)ON=C1c1ccccn1 (stereo not drawn),·,·,0%,·
Cc1cccc(-n2ncc3c(N(C)C4CCCCC4)ncnc32)c1,1.4µM*,-15%,?,0%
Oc1ccc(/C=N/Nc2cccc3cccnc23)c(O)c1,?,?,0%,4%
COc1ccc(NC(=O)c2cc(-c3ccccc3)nc3c2cnn3C(C)C)cc1,8.9µM*,·,92%,17%
Cc1cccc(CNC(=O)c2ccccc2N)c1,·,10%,8.9µM*,-4%
CCCc1nc(SCC(=O)c2ccc(OC)cc2)c2ccccc2n1,-6%,79µM*,·,-3%
O=C(CSc1ccc2nnc(-c3cccnc3)n2n1)NCc1ccco1,-1%,50µM*,-5%,9%
Cc1ccc(/C=N/n2c(C3CCCCC3)n[nH]c2=S)cc1,0%,50µM*,-1%,1%
CCOC(=O)c1c(NC(=O)c2cc(Cl)ccc2Cl)sc2c1CCCC2,·,·,-1%,·
COc1ccc(Cl)cc1NS(=O)(=O)c1cc(-c2cc(C)no2)ccc1C,·,·,0%,·
Cc1ccc2nc(/C(C#N)=C/c3ccc(-c4cccc(Cl)c4)o3)[nH]c2c1,·,·,-1%,·
COc1ccc2oc3c(ccc[n+]3C)c(=O)c2c1,·,·,-4%,·
SMILES,uPA generation,Sfp PPTase inh,ClpP mod,TCR activator
C(=C\c1nccc2ccccc12)/c1ccc(N2CCOCC2)cc1,·,·,0%,·
CN(C)CCCn1c(N)c(S(=O)(=O)c2ccccc2)c2nc3ccccc3nc21,0%,-4%,·,2%
O=C(CSc1nc2[nH]c(=O)cc(O)c2s1)Nc1nccs1,3%,·,32µM*,-2%
O=C(CCN1C(=O)/C(=C/c2ccccc2Cl)SC1=S)NNC(=O)c1ccccc1O,-6%,50µM*,·,-3%
Cc1ccc(C(=O)NC(=S)NNC(=O)COc2ccc([N+](=O)[O-])cc2)cc1,12%,71µM*,-3%,0%
Cc1ccc(/C=N/Nc2cccc3cccnc23)c(O)c1,·,45µM*,-2%,-117%
